# Reference: PubChem BioAssay AID1362 (SRMLSC, 2008)
# Screen size: about 190,000 compounds; about 4,000 (2.1%) were called active. This is one part of a sample in which actives are shown more often than they occur. No stated cut-off is given here; in the data, active means inhibition above about 58%; inactive means the rest, inconclusive results apart; tested in S. cerevisiae.
# Experiment: growth inhibition of WT strain, primary screen, mitochondrial fusion inhibitor project, WT and mutant strains, chemical genetic (AID 1362)
# Settings: mitochondrial fusion phenotypic screen, at 10 µM
# [1] = WT strain, growth inhibition, stronger effect = higher value
SMILES,inhibition [1],inhibition (mutant strain inhibition)
O=C(C(=O)N1CCc2ccccc2C1)c1c[nH]c2ccccc12,12.7% (inactive),-9.54%
Cc1nc(-c2ccc(Cl)cc2)sc1C(=O)CBr,29.8% (inactive),16%
Cc1ccc(C(=O)O)cc1N1C(=O)CCCC1=O,-14.9% (inactive),-14.6%
Cc1ccc(NC(=S)N(CCCN2CCCC2)Cc2cccn2Cc2ccc(Cl)cc2)cc1,83.8% (active),31.5%
O=c1c2ccccc2c(-c2ccccc2)nn1Cc1ccccc1,-8.61% (inactive),-0.27%
Cc1cc(=O)oc(C)c1C(=O)Nc1cnc2ccccc2c1,98.9% (active),96.3%
CCCC(=O)Nc1nnc(-c2ccccc2)o1,-6.78% (inactive),13.2%
CC(=O)NC(Cc1ccc(F)c(F)c1)C(=O)NC1CCN(c2nnnn2-c2ccccc2)CC1 (stereo unspecified),-2.05% (inactive),7.21%
CC1Cc2ccccc2N1C(=O)CSc1nnc(C2CC2)n1C (stereo unspecified),-5.06% (inactive),2.15%
N#CCCN(CCC#N)c1nnc(-c2ccccc2)s1,73.6% (active),-2.41%
N#CC1(C#N)C(C(=O)C23CC4CC(CC(C4)C2)C3)C12CCOCC2 (stereo unspecified),21.5% (inactive),11.6%
COc1cc(OC)cc(-c2nnc(N(C)C(=O)c3ccncc3)s2)c1,-11% (inactive),-7.45%
C/C(=C\c1ccco1)CN1CCC(N2CCC(C(=O)N3CCOCC3)CC2)CC1,-2.61% (inactive),2.35%
Cc1ccc(COc2ccc(C(=O)NN)cc2)cc1,18.5% (inactive),22.2%
Cc1ccc(Nc2nnc(SCC(=O)c3cc4ccccc4o3)s2)cc1C,0.56% (inactive),20.2%
CCc1ccc(NC(=O)CSc2nnc(-c3cnccn3)n2Cc2ccco2)cc1,6.65% (inactive),10.6%
CN(CCOc1ccc(Br)cc1)CC(=O)Nc1cccc(S(=O)(=O)NC2=NCCC2)c1,-4.79% (inactive),-2.03%
CC(C)C(=O)Nc1oc(-c2ccccc2)cc1C#N,8.16% (inactive),-3.13%
Cc1nc2ccccc2cc1OCc1ccc(F)cc1,-15.6% (inactive),-4.03%
CC(C)NC(=S)N1CCN(C(c2ccccc2)c2ccccc2)CC1,64.7% (active),29.4%
CCC(C)(C)NC(=O)CN(C(=O)CCC(=O)Nc1cc(C)ccn1)c1ccc2c(c1)OCCO2,3.35% (inactive),-3.2%

SMILES,inhibition [1],inhibition (mutant strain inhibition)
Cc1cccc(C2=N/C(=C/c3cccs3)C(=O)O2)c1,-7.49% (inactive),9.32%
CCc1cccc2c(=O)c(C(=O)NCCCOC)c[nH]c12,4.61% (inactive),8.59%
CCCN(CCC)c1ccc(C(O)c2nnc(-c3ccccc3)o2)cc1 (stereo unspecified),76.5% (active),31.6%
O=C(O)CC/C(=N\NC(=O)c1ccc(F)cc1)c1ccc(Br)cc1,-0.54% (inactive),7.09%
CC(C(=O)NC1CCCC1)N(c1ccc(Oc2ccccc2)cc1)S(C)(=O)=O (stereo unspecified),20.8% (inactive),6.65%
COc1ccc(NC(=S)NCCNC(C)=O)cc1,3.42% (inactive),8.02%
COC(=O)CSc1ccc2nnc(CCNS(=O)(=O)c3ccc(C)cc3)n2n1,8.31% (inactive),0.44%
NC1=NC2(CCCCC2)N(c2ccc(F)cc2F)C(N)=N1,-0.71% (inactive),-2.91%
CN(C)c1ccnc2sc(C(=O)c3ccccc3)c(N)c12,38.8% (inactive),22.2%
CC(C)(C)c1csc(NC2=NS(=O)(=O)c3ccccc32)n1,-0.65% (inactive),-32.5%
COC(=O)C1=C(C)N(c2ccc(C)cc2)/C(=C/c2ccc(O)cc2)C1=O,5.84% (inactive),0.5%
COCCN(C(=S)Nc1ccccc1OC)C1CCN(C(C)C)CC1,-3.78% (inactive),-1.71%
O=C(N/N=C/C=C/c1ccco1)c1cccs1,-12.2% (inactive),-0.62%
CC(C)CC(COCc1ccc(Cl)cc1)N1CCN(C(=O)c2ccc(C(F)(F)F)cc2)CCC1=O (stereo unspecified),35.7% (inactive),0.99%
Brc1ccc(CSc2ccc(-c3ccco3)nn2)cc1,12.2% (inactive),-1.7%
COc1cc(/C=N/NC(=O)c2cc(C)n(-c3ccc(F)cc3)c2C)cc(OC)c1O,1.5% (inactive),1.64%
COc1ccccc1NC(=S)NC(=O)C(C)C,48% (inactive),2.93%
O=C(CN1CCN(c2ccc(Cl)cc2)CC1)NCc1cccs1,14.4% (inactive),-1.49%
COC(=O)C1=C(C)N(c2ccc(Br)cc2)C(=O)/C1=C\c1ccco1,13.1% (inactive),8.54%
CCCC1CCC(=NNC(=S)NCCc2ccccc2)CC1 (stereo unspecified),66.8% (active),40.1%
COc1ccc(C(=O)CSc2nnc(-c3ccco3)o2)cc1,-6.52% (inactive),-35.3%

SMILES,inhibition [1],inhibition (mutant strain inhibition)
CCOC(=O)C1CCCN(C(=O)c2cccc(S(=O)(=O)N3CCOCC3)c2)C1 (stereo unspecified),-0.28% (inactive),-18.7%
CS(=O)(=O)N(CC(O)Cn1c2ccccc2c2ccccc21)c1cccc2ccccc12 (stereo unspecified),31.9% (inactive),7.33%
COc1ccc(Br)cc1CN(C)CC(=O)Nc1cc(Cl)cc(Cl)c1,64.1% (active),-2.55%
Cc1nc(N2CCC(C)CC2)c2c(C)c(C(=O)Nc3cc(F)ccc3C)sc2n1,64% (active),-25.2%
Cc1nc2sc(C(=O)c3ccccc3)c(N)c2c2c1CCCC2,66.8% (active),35.7%
O=C(CCCNS(=O)(=O)c1cccc2nsnc12)NCCN1CCN(c2ccccc2F)CC1,-5.33% (inactive),6.35%
c1ccc2c(c1)OCC(CNc1ncnc3nc[nH]c13)O2 (stereo unspecified),5.51% (inactive),-5.69%
NS(=O)(=O)c1ccc(NC(=S)Nc2ccc(Br)c(Cl)c2)cc1,82.6% (active),54.2%
CCc1nnc(NS(=O)(=O)c2ccc(N=Cc3c(C)[nH]n(-c4ccc(C)cc4)c3=O)cc2)s1,40.8% (inactive),28.3%
O=C(CCc1ccccc1)NCc1cccnc1,-0.16% (inactive),17.5%
CCC(C)(C)NC(=O)CN(C(=O)C(=O)Nc1ccc2c(c1)OCCO2)C(C)(C)CC,-7.46% (inactive),6.56%
CCN(CC)CCNC(=O)c1ccc(NS(=O)(=O)c2ccc3c(c2)OCCO3)cc1,-8.91% (inactive),1.15%
O=C(NNS(=O)(=O)c1ccc(F)cc1)c1cnccn1,-14.2% (inactive),8.1%
COc1ccc(N2CCN(CCNC(=O)CCN3C(=O)COc4ccccc43)CC2)cc1,-0.99% (inactive),42.7%
c1cncc(-c2nnc3n2C2(CCCCC2)Cc2ccccc2-3)c1,11.9% (inactive),5.15%
Cc1ccc(C2CC(c3cccc(NS(C)(=O)=O)c3)=NN2S(C)(=O)=O)cc1 (stereo unspecified),4.24% (inactive),6.73%
CSCCC(=O)N1CCCC(CNC(=O)c2ccccc2Cl)C1 (stereo unspecified),0.33% (inactive),-1.81%
CCC(C)CN1CCC(CO)(Cc2ccccc2Cl)CC1 (stereo unspecified),11.3% (inactive),4.97%
Cc1ccc(-n2[nH]c(C)c(/C=N/N3C(=O)c4cccc5cccc(c45)C3=O)c2=O)cc1,13.3% (inactive),13%
c1ccc2sc(NN=C3CCCC3)nc2c1,1.96% (inactive),-13.6%
COc1ccc(OC)c(C(=O)c2ccc(C(=O)N3CCN(Cc4csc(C)n4)CC3)cc2)c1,-23% (inactive),5.3%

SMILES,inhibition [1],inhibition (mutant strain inhibition)
COc1ccc(N2CCN(Cc3ccc(Br)s3)CC2)cc1,20.2% (inactive),14.9%
CCCCCCOC(=O)NCC(O)c1ccccc1 (stereo unspecified),-6.62% (inactive),-10.2%
CCCCCN(C(=O)NC(=O)Nc1cccc(C)c1C)S(C)(=O)=O,-2.53% (inactive),12%
C/C(=N\NC(=S)NC1CCCCC1)c1ccc(C)o1,76.5% (active),64.5%
CC(=O)n1cc([C@@H]2C=C(C(=O)N3CCN(Cc4ccc5c(c4)OCO5)CC3)O[C@H](OCc3ccc(CO)cc3)C2)c2ccccc21,1.15% (inactive),3.61%
Cc1nc(N2CCN(c3ccccn3)CC2)c2c(C)c(C(=O)Nc3ccc(F)cc3)sc2n1,38.7% (inactive),11.3%
O=c1[nH]c(CN2CCOCC2)nc2scc(-c3ccccc3)c12,5.72% (inactive),-6.95%
CSCc1cc(N2CCOCC2)nc(SCc2ccc(Cl)cc2Cl)n1,79.1% (active),52.8%
COc1ccc(/C=N/NC(=O)CNC(=O)c2ccc(S(=O)(=O)N3CCCC3)cc2)c(OC)c1,7.02% (inactive),8.18%
C=CCNC(=S)NNC(=O)COc1c(Cl)cc(Cl)cc1Cl,67.1% (active),29.7%
O=C(CN1CCCCCC1)NCCN1C(=O)S/C(=C\c2ccccc2Cl)C1=O,2.91% (inactive),-4.16%
O=c1cc(N2CCN(Cc3ccccc3)CC2)c(-c2ccccc2)n[nH]1,-12.8% (inactive),-10.6%
OC(CN=c1sc2ccccc2n1CC(O)COc1ccccc1)COc1ccccc1 (stereo unspecified),74.3% (active),39.9%
CC(=O)NC1C(Oc2ccc(C=O)cc2)OC(COC(C)=O)C(OC(C)=O)C1OC(C)=O (stereo unspecified),-6.93% (inactive),-11.4%
O=C(/C(=N\O)n1cncn1)c1ccc(Br)cc1Br,86.5% (active),-4.91%
N#C/C(=C(\O)C(F)(F)F)c1nnc2n1CCCCC2,22% (inactive),13.5%
COc1ccc(-c2onc(C)c2-c2ccc3c(c2)OCCO3)c(O)c1,21.9% (inactive),-8.53%
Clc1ncn(CCOc2ccccc2)c1Cl,-14.3% (inactive),-12.6%
CC(=O)Nc1ccc(S(=O)(=O)N(C)c2ccc(OCC(=O)OCC(=O)N3CCCCC3)cc2)cc1,0.1% (inactive),-22.2%
CC(C)N(Cc1ccccc1)C(=O)COC(=O)c1cnccn1,-8.68% (inactive),-4.78%
